PubChem BioAssay (NCI)
About 83,000 compounds went through this panel and 20% of them were active in at least one assay; those are over-represented in the sample as a whole.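 Assay: single dose, 48 h. Readout: percent growth (0 = no net growth; negative = cell death). Active: <10.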 A number with no mark means an inactive call. Activity calls are given as the source filed them.

Tested on: MDA-MB-468 breast
Assay: NCI-60 one-dose screen, 48 h (100 = growth as untreated, 0 = no growth, -100 = all killed)
Conditions: 10 µM unless noted

| SMILES | growth |
| --- | --- |
| Cc1ccc(C(=O)C2C(=O)C3CCC2C3)cc1 (stereo not given) | 100% |
| COc1cc(C2CC(c3ccc(Cl)cc3)=NN2c2ccc(Cl)cc2)cc(OC)c1OC (stereo not given) | 100% |
| COc1cc2cc(Oc3ccc(NC(=O)c4ccc(Cl)c(C(F)(F)F)c4)cc3)c(C)nc2cc1OC | 6.44% (active) |
| COc1cccc(N2CCN(C3=C(Cl)C(=O)c4ncccc4C3=O)CC2)c1 | -63.6% (active) |
| O=C(CCCCCCN1CC(=O)N2[C@@H](C3CCCCC3)c3[nH]c4ccccc4c3C[C@H]2C1=O)NO | 64.3% |
| O=C(c1cccc(N2CCOCC2)n1)c1c[nH]c2ccccc12 | 89.5% |
| CCn1cc(C(=O)N/N=C/c2ccccc2)c(=O)c2cc(F)c(N3CCNC(C)C3)c(F)c21 (stereo not given) | 30.4% |
| COc1cccc(OC)c1Oc1c(-c2nc3ccccc3s2)c(C)nn1-c1ccccc1 | 71.2% |
| S=CN1CCCCC1 | 93% |
| Cc1csc(Nc2nc(-c3ccc(Cl)cc3)nc(C(Cl)(Cl)Cl)n2)n1 | 9.54% (active) |
| Cc1ccc(-c2cc(-c3cccnc3)[nH]c(=O)c2C#N)cc1 | 106% |
| CC(=O)Nc1c(I)c(NC(C)=O)c(I)c(C(=O)O)c1I | 115% |
| Oc1ccc(Nc2nccc(-c3ccc4ccccc4c3)n2)cc1 | 20.7% |
| C[C@H]1OC(=O)/C=C/[C@@H](O)[C@@H](O)CCCCCCCC[C@@H]1O | 97.2% |
| NC(=S)N/N=C(\c1ccc(Cl)cc1)C1CC1 | 18.5% |
| CCCCCCCCCCCCCC(=O)Oc1ccc[nH]c1=O | 89.4% |
| Cc1c(CC(=O)OCCO)cc(-c2ccc(Cl)cc2)n1-c1ccccc1 | 89.1% |
| CC(C)=CCC[C@](C)(O)[C@H]1CC[C@]2(C)[C@@H]1CC[C@@H]1[C@@]3(C)Cc4nccnc4C(C)(C)[C@@H]3CC[C@]12C | 69.4% |
| Cc1ccc(Cl)cc1NC(=O)c1sc2nc3c(cc2c1N)C(=O)CCC3 | 8.44% (active) |
| C=C(CNCCc1ccc(O)cc1)[C@@H]1CC[C@]2(CO)CC[C@]3(C)[C@H](CC[C@@H]4[C@@]5(C)CCC(NCCc6ccc(O)cc6)C(C)(C)[C@@H]5CC[C@]43C)[C@@H]12 (stereo not given in full) | -74.6% (active) |

| SMILES | growth |
| --- | --- |
| CCC1CCc2nc3sc(C(=O)Nc4cccc(F)c4)c(N)c3cc2C1 (stereo not given) | 23.4% |
| O=S(=O)(NCl)c1ccccc1 | 108% |
| Oc1ccccc1/C=N/N1CCCCCC1 | 107% |
| COc1ccc(C/C(C)=C(\c2ccc(Cl)cc2)c2ccc(OCCN3CCCCCC3)cc2)cc1 | 70.9% |
| c1ccc2cc(C[n+]3ccn(CCCCCCCCCCCCn4cc[n+](Cc5ccc6ccccc6c5)c4)c3)ccc2c1 | -81.7% (active) |
| Cn1cc(-c2csc(-c3cn(CCCN4CCCCC4)c4ccc(F)cc34)n2)c2cccnc21 | 91.7% |
| COc1ccc2[nH]c(O)c(/C=c3/ccc4c(c3)N=C(c3ccc(F)cc3)N=4)c2c1 | 76% |
| O=C(NNc1nc2cc(F)ccc2n2c(CN3CC4(COC4)C3)ccc12)c1cnccn1 | -16.1% (active) |
| CN1CCc2c(sc3nc4n(-c5ccc(Cl)cc5)cnn4c(=O)c23)C1 | 81.7% |
| N#Cc1ccccc1-c1ccc(CN2C(=O)S/C(=C\c3ccc(Br)cc3)C2=O)cc1 | 112% |
| NC(N)=N/N=C(/c1ccccc1)c1ccc(Cl)cc1 | 39.6% |
| CC1(C)[C@@H](O)CC[C@]2(C)[C@H]3CC[C@@H]4[C@H]5[C@H](c6cn(-c7ccccc7)nn6)CC[C@]5(CO)CC[C@@]4(C)[C@]3(C)CC[C@@H]12 | 65.4% |
| CC(C)(C)NC(C1=CC(C)(C)c2ccccc2C1=O)c1ccccc1 (stereo not given) | -100% (active) |
| N#Cc1c(Nc2ccccc2)nn2cc(-c3nc4ccccc4s3)c(N)nc12 | 73.8% |
| O=C1c2ccc3c4c(ccc(c24)C(=O)N1CCNCc1ccccc1)C(=O)N(CCNCc1ccccc1)C3=O | -62.9% (active) |
| C#CCOc1cccc(Nc2ncc3ncn(C4CCN(C(=O)CCl)C4)c3n2)c1 (stereo not given) | 24.5% [6.25 µM] |
| CNC(=O)Nc1ccc(-c2ccc3ncnc(Nc4cccc(Cl)c4)c3c2)cc1 | -29.2% (active) |
| NS(=O)(=O)c1ccc(NCC(=O)Nc2ccc(-c3nc4ccccc4s3)cc2)cc1 | 4.26% (active) |
| COc1c(C)c(C)c(OC)c2c1[nH]c(=O)c1c3cccnc3cn21 | 114% |
| CCCCCCC[C@@H](O)CC(=O)N[C@H](CCCCN)C(=O)N[C@H](Cc1c[nH]c2ccccc12)C(=O)NC(CCCCN)C(=O)N[C@H](CC(C)C)C(=O)N[C@H](Cc1ccccc1)C(=O)N[C@H](CCCCN)C(=O)N[C@H](CCCCN)C(=O)N[C@H](CC(C)C)C(=O)N1CCCC1C(=O)N[C@H](CCCCN)C(=O)N[C@H](Cc1ccccc1)C(=O)N[C@H](CC(C)C)C(=O)N[C@H](Cc1c[nH]cn1)C(=O)N[C@H](CC(C)C)C(=O)N[C@H](C)C(=O)N[C@H](CCCCN)C(=O)N[C@H](CCCCN)C(=O)N[C@H](Cc1ccccc1)C(=O)O (stereo not given in full) | -58.2% (active) |
